Where “and” joins values, the source holds several entries; their conditions need not be identical. Equal values may be shown once. Compounds without any hit were thinned out: in the full panel of roughly 83,000, 20% have a hit.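 Activity criterion: percent growth below 10, measured after cells in 96-well plates were exposed to a single compound concentration for 48 hours.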 Calls of active or inactive are those of the source.
Columns and labels:
Test in all cases: NCI-60 one-dose screen, 48 h (100 = growth as untreated, 0 = no growth, -100 = all killed)
Conditions in all cases: 10 µM unless noted
DU-145 prostate = system: DU-145 prostate
K-562 leukemia = system: K-562 leukemia
MALME-3M melanoma = system: MALME-3M melanoma
MDA-MB-231 breast = system: MDA-MB-231 breast
RXF 393 renal = system: RXF 393 renal
UACC-257 melanoma = system: UACC-257 melanoma
M14 melanoma = system: M14 melanoma
HCT-15 colon = system: HCT-15 colon
HT29 colon = system: HT29 colon
PC-3 prostate = system: PC-3 prostate
SK-MEL-5 melanoma = system: SK-MEL-5 melanoma
UACC-62 melanoma = system: UACC-62 melanoma
LOX IMVI melanoma = system: LOX IMVI melanoma
SK-MEL-28 melanoma = system: SK-MEL-28 melanoma
SF-268 CNS = system: SF-268 CNS
SF-295 CNS = system: SF-295 CNS
SF-539 CNS = system: SF-539 CNS
SNB-75 CNS = system: SNB-75 CNS
U251 CNS = system: U251 CNS
SNB-19 CNS = system: SNB-19 CNS

Measured: growth

CN1CCN(CCC=C2c3ccccc3Sc3ccc(S(=O)(=O)N(C)C)cc32)CC1
-13.1% (active) and 40.5% (inactive): MALME-3M melanoma
active: K-562 leukemia 1.04% and -15.5% | UACC-257 melanoma -83.1% and -57.7% | M14 melanoma -67% and -79.2% | HT29 colon 4.86% and 4.22% | UACC-62 melanoma -42.7% | SK-MEL-28 melanoma -54.1% and -73.3%
inactive: DU-145 prostate 88.1% and 101% | MDA-MB-231 breast 42.8% and 69.3% | RXF 393 renal 30.4% and 60% | HCT-15 colon 46.4% and 59.2% | PC-3 prostate 52.7% and 61.6% | SK-MEL-5 melanoma 26.4% and 69.1% | LOX IMVI melanoma 15.9% and 40.7%

COc1ccc(S(=O)(=O)N2CCOCC2)cc1NC(=O)c1[nH]c(C)c2c1CCCCC2=O
101% (inactive) and 7.61% (active): SNB-75 CNS
inactive: DU-145 prostate 107% and 81.5% | K-562 leukemia 105% and 46.1% | MALME-3M melanoma 103% and 53.9% | MDA-MB-231 breast 110% and 44.6% | RXF 393 renal 109% and 37.7% | SF-268 CNS 98.5% and 72.1% | SF-295 CNS 100% and 60.7% | SF-539 CNS 95.4% and 43.6% | UACC-257 melanoma 101% and 58.7% | HCT-15 colon 104% and 26.9% | HT29 colon 112% and 31.7% | U251 CNS 97.9% and 63.2% | PC-3 prostate 46.4% | SK-MEL-5 melanoma 97.8% and 70.9% | UACC-62 melanoma 98.2% and 33.3% | LOX IMVI melanoma 98.6% and 23.5% | SK-MEL-28 melanoma 101% and 62.5%

O=C(Cc1cccc2ccccc12)N/N=C/c1ccc2c(c1)CCC2
inactive: DU-145 prostate 96.6% | K-562 leukemia 17.3% | MALME-3M melanoma 63.6% | MDA-MB-231 breast 75% | RXF 393 renal 86% | SF-268 CNS 82.3% | SF-539 CNS 83% | UACC-257 melanoma 87.3% | M14 melanoma 77.9% | HCT-15 colon 56.6% | HT29 colon 62.4% | SNB-75 CNS 80.2% | SNB-19 CNS 92.1% | PC-3 prostate 74.2% | SK-MEL-5 melanoma 80.6% | UACC-62 melanoma 54.3% | LOX IMVI melanoma 69.6% | SK-MEL-28 melanoma 81.4%

CC(O)Cn1cnc2c1c(=O)n(C)c(=O)n2C (stereo not given)
inactive: MALME-3M melanoma 110% | MDA-MB-231 breast 95.5% | RXF 393 renal 99.3% | SF-268 CNS 103% | SF-295 CNS 109% | SF-539 CNS 93.7% | UACC-257 melanoma 106% | HCT-15 colon 96.4% | SNB-75 CNS 83.5% | U251 CNS 81.8% | SK-MEL-5 melanoma 101% | UACC-62 melanoma 100% | LOX IMVI melanoma 87.1% | SK-MEL-28 melanoma 103%

O=C(/C=C/c1ccccn1)c1ccccc1O
inactive: DU-145 prostate 76.4% and 71% | MALME-3M melanoma 70.1% and 107% | MDA-MB-231 breast 70.4% and 95.9% | RXF 393 renal 31.8% and 56.4% | SF-268 CNS 72.4% and 61.6% | SF-295 CNS 68.9% and 91.6% | SF-539 CNS 42.1% and 80.9% | UACC-257 melanoma 49.9% and 84.9% | HCT-15 colon 39.4% and 62% | HT29 colon 37.7% and 29% | SNB-75 CNS 75% | SNB-19 CNS 77.3% and 81.6% | PC-3 prostate 82.8% | SK-MEL-5 melanoma 75.2% and 88.1% | UACC-62 melanoma 77.5% and 81.6% | LOX IMVI melanoma 20.4% and 21.7% | SK-MEL-28 melanoma 77.6% and 92.6%

C=C1C(=O)O[C@H]2[C@H]1CC/C(COC(=O)NC1CCC(O)CC1)=C\CC[C@@]1(C)O[C@@H]21 (stereo not given in full)
inactive: DU-145 prostate 38.7% and 28.8% | MALME-3M melanoma 72.6% and 64.5% | MDA-MB-231 breast 60.8% and 62.4% | RXF 393 renal 54% and 53.2% | SF-268 CNS 93.2% and 91.5% | SF-295 CNS 96.6% and 95.7% | SF-539 CNS 71.9% and 63.2% | UACC-257 melanoma 65.6% and 69.1% | M14 melanoma 85.4% and 71.4% | HCT-15 colon 92.2% and 85.3% | HT29 colon 60% and 43.7% | SNB-75 CNS 71% and 71.7% | SNB-19 CNS 100% and 99.5% | U251 CNS 91.8% and 88.3% | PC-3 prostate 95.5% and 90.6% | LOX IMVI melanoma 90.3% and 86.9%

C=C(C)C1CC2(C)C(C)CC(OC(=O)/C(C)=C\C)CC2C(OC(=O)/C(C)=C\C)C1O (stereo not given)
active: UACC-62 melanoma 5.5% [100 µM]

COc1c(O)ccc(C2=Cc3ccc(O)cc3OC2)c1OC
active: UACC-62 melanoma -72.2% [100 µM] and -24.7% [100 µM]

COc1cc2c(c3c1c(=O)c1ccccc1n3C)C=C([N+](=O)[O-])C(C)(C)O2
active: UACC-62 melanoma -21.5% [100 µM] and -100% [100 µM]
